About 7,900 targets were measured; listed, in parts, are those with a hit and a random draw of the rest. About 0.6% of all pairs of compound and target were hits.
compound: CC(=O)c1cnc2ccc(-c3cc(Cl)c(O)c(Cl)c3)nc2c1N[C@H]1CC[C@H](CN(C)C)CC1; assay: log2 fold change, soluble protein after heating vs DMSO (PISA); higher = thermal stabilisation; K562 cells, 10 uM, 30 min; active = over 0.2 and 3.5 SD of the protein, either way, in both replicates (recomputed)
How it was run: (§1)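 Thermal stability values are relative to control samples and come from duplicates. They are expressed as log2 fold changes. For measurement, K562 cells (2×10^6 cells/mL) received 10 μM compound for 30 min, and aliquots were heated for 3 min over 48°C-58°C, pooled, and extracted at 4°C in PBS with 0.5% NP-40. Soluble protein, the supernatant after 21,000xg for 90 min, was quantified by TMTpro 16plex LC-MS/MS with equalised channel sums.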

Sequence of UniProt Q8IWA4 (Q8IWA4 whole entry, looked up): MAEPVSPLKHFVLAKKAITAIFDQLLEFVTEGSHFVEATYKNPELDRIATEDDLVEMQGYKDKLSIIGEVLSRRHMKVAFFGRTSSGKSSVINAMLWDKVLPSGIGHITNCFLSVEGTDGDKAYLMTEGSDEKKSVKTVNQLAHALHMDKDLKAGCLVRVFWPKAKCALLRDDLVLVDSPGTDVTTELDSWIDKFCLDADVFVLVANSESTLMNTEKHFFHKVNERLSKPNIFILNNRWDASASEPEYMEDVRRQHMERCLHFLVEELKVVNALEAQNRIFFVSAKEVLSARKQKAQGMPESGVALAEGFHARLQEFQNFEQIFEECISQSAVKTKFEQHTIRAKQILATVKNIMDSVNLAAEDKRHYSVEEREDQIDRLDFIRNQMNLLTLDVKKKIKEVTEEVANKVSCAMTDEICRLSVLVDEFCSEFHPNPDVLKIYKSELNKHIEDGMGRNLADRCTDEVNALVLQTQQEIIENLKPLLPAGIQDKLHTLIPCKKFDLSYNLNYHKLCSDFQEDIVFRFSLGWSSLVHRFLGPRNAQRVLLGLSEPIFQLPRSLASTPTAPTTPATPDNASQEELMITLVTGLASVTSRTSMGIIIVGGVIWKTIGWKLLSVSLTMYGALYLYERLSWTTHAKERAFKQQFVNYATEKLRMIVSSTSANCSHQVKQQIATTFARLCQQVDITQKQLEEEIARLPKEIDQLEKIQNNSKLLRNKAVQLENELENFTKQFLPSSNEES
Sequence of UniProt Q9H1B7 (Q9H1B7 whole entry, looked up): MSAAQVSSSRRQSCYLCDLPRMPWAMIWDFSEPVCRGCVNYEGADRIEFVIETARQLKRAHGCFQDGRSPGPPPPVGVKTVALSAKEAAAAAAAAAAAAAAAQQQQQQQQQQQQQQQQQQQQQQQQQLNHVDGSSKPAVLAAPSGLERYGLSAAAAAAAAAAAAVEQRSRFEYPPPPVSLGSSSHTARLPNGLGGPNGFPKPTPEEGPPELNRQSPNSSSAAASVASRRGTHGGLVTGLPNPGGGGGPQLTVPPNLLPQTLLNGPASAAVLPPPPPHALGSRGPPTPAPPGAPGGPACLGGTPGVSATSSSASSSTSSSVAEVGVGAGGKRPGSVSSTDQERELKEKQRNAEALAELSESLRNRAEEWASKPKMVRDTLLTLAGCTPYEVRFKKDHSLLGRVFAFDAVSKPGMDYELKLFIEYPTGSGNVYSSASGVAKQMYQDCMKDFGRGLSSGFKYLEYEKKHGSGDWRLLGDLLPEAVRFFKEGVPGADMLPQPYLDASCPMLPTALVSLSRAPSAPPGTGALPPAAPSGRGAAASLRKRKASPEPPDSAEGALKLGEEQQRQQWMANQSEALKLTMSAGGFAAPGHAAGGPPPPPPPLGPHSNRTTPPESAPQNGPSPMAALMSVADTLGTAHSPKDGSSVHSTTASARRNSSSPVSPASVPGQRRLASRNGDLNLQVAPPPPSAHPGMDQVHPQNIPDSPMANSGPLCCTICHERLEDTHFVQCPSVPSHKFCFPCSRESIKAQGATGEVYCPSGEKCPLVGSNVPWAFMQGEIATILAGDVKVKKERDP
Sequence of UniProt Q6P9B6 (Q6P9B6 whole entry, looked up): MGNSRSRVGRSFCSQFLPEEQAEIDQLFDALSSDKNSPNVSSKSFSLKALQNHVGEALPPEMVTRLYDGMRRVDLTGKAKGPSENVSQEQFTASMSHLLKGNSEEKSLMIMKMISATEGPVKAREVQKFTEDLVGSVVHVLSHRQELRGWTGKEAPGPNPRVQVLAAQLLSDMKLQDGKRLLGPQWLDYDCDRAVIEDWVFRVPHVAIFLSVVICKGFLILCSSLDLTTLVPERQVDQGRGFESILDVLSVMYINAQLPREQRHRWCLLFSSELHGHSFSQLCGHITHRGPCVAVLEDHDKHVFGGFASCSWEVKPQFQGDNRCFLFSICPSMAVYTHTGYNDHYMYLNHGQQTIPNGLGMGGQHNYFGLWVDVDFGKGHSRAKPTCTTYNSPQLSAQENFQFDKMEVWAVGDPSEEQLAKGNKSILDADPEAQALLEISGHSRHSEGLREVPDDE
Sequence of UniProt P27448 (P27448 whole entry, looked up): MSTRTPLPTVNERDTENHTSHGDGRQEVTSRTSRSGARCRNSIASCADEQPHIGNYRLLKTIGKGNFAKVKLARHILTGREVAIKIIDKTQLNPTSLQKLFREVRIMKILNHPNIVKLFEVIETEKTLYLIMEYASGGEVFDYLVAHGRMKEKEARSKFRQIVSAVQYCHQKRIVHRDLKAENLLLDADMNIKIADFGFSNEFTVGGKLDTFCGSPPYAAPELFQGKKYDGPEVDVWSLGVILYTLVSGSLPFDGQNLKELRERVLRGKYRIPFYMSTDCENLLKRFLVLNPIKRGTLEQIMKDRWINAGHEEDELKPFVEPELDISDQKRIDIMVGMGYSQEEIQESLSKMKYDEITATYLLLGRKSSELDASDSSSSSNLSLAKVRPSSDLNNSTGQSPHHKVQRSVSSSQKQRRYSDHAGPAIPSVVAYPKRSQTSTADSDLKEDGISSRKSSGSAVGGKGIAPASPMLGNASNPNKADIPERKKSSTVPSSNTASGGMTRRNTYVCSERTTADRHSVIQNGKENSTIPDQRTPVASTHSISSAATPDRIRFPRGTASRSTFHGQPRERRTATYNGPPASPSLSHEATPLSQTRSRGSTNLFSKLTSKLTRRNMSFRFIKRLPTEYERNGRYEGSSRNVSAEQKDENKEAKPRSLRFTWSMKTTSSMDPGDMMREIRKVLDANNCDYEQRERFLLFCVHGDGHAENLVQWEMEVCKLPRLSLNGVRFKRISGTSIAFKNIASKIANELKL
Sequence of UniProt Q8WV07 (Q8WV07 whole entry, looked up): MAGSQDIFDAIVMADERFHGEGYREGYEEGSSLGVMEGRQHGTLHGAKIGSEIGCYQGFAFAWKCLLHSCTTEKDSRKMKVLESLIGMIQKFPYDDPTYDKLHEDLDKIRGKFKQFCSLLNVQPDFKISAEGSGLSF
Sequence of UniProt Q9NQ29 (Q9NQ29 whole entry, looked up): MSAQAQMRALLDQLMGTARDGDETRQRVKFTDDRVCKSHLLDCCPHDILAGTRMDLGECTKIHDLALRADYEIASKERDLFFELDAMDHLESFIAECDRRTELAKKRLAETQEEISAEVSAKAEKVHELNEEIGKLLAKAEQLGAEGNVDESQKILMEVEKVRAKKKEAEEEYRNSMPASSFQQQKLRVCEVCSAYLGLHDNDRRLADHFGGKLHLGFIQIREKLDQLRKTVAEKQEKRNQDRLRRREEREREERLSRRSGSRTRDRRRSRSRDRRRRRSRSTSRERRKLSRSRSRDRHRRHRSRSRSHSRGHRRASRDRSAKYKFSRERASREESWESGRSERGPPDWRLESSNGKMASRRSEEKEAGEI
Sequence of UniProt Q6UWB1 (Q6UWB1 whole entry, looked up): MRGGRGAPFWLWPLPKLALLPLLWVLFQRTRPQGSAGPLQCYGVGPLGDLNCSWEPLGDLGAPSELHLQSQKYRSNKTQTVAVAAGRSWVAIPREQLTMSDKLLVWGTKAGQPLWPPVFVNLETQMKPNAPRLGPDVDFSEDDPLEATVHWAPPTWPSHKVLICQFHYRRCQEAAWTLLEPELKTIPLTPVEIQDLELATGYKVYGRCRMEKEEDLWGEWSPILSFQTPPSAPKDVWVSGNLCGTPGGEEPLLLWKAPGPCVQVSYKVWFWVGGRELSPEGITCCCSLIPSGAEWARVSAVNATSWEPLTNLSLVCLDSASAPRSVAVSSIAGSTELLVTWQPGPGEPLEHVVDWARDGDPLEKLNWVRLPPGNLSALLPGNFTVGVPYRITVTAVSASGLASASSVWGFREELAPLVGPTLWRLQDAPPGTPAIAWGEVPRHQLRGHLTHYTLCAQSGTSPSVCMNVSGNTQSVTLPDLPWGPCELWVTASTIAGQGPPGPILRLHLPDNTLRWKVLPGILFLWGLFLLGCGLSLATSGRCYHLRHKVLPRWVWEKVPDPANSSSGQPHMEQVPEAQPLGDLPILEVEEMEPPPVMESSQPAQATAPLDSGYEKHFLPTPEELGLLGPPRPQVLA
Sequence of UniProt Q8IW41 (Q8IW41 whole entry, looked up): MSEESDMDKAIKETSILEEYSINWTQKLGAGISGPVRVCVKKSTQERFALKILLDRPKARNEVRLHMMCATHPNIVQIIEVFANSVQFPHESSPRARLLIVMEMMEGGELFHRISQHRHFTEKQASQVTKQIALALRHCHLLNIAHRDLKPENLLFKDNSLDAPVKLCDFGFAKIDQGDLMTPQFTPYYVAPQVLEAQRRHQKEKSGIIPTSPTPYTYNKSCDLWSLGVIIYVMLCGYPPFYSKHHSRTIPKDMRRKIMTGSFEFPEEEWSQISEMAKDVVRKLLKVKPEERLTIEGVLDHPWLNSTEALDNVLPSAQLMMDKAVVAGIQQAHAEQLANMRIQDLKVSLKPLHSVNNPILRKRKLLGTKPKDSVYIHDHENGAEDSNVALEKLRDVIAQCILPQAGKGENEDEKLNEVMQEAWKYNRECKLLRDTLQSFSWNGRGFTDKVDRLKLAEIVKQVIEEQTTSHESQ

Target	log2 fold change
MDC1 (UniProt Q14676)	-0.013 (inactive)
MAPKAPK5 (UniProt Q8IW41)	0.052 (inactive)
KRAS isoform 2 (UniProt P01116)	-0.07 (inactive)
LTO1 (UniProt Q8WV07)	0.061 (inactive)
MEAK7 (UniProt Q6P9B6)	-0.093 (inactive)
KPNA6 (UniProt O60684)	-0.04 (inactive)
LSS (UniProt P48449)	-0.084 (inactive)
MARK3 (UniProt P27448)	-2.03 (active)
KIFBP (UniProt Q96EK5)	-0.033 (inactive)
LUZP1 (UniProt Q86V48)	0.275 (inactive)
MARK2 (UniProt E9PC69)	-2.09 (active)
IRF2BPL (UniProt Q9H1B7)	0.008 (inactive)
MFN1 (UniProt Q8IWA4)	-0.047 (inactive)
LUC7L (UniProt Q9NQ29)	-0.137 (inactive)
IMMP1L (UniProt Q96LU5)	0.002 (inactive)
IL27RA (UniProt Q6UWB1)	0.011 (inactive)

compound: CC(C)(C)Cn1c(N)nc2ccc(-c3[nH]c(C(C)(C)C)nc3-c3ccc(F)cc3)nc21 [ralimetinib]; assay: as above
How it was run: as §1

Target	log2 fold change
MAPK9 (UniProt P45984)	0.208 (inactive)
MGST3 (UniProt O14880)	0.062 (inactive)
INTS7 (UniProt Q9NVH2)	0.028 (inactive)
LARP1 (UniProt Q6PKG0)	0.031 (inactive)
KDM5D isoform 3 (UniProt Q9BY66)	-0.083 (inactive)
MAP2K1 (UniProt Q02750)	0.004 (inactive)
MAP3K20 (UniProt Q9NYL2)	0.019 (inactive)
LUC7L3 (UniProt O95232)	-0.024 (inactive)
LBR (UniProt Q14739)	-0.001 (inactive)
L2HGDH (UniProt Q9H9P8)	0.003 (inactive)
KDM3B (UniProt Q7LBC6)	-0.018 (inactive)
LUC7L2 (UniProt Q9Y383)	0.111 (inactive)
MFN2 (UniProt O95140)	-0.014 (inactive)
IPO9 (UniProt Q96P70)	0.01 (inactive)
LSR (UniProt Q86X29)	-0.009 (inactive)
MAP4 (UniProt P27816)	0.025 (inactive)
LARP7 isoform 3 (UniProt Q4G0J3)	0.111 (inactive)
MFF (UniProt Q9GZY8)	0.018 (inactive)
METTL18 (UniProt O95568)	-0.036 (inactive)
ILF3 isoform 7 (UniProt Q12906)	0.067 (inactive)

Target	log2 fold change
LAMP2 (UniProt P13473)	-0.12 (inactive)
LRPPRC (UniProt P42704)	-0.144 (inactive)
MAPKAPK3 (UniProt Q16644)	0.413 (active)
MDC1 (UniProt Q14676)	0.062 (inactive)
MAPKAPK5 (UniProt Q8IW41)	0.029 (inactive)
KRAS isoform 2 (UniProt P01116)	0.02 (inactive)
LTO1 (UniProt Q8WV07)	0.028 (inactive)
MEAK7 (UniProt Q6P9B6)	0.078 (inactive)
KPNA6 (UniProt O60684)	0.077 (inactive)
LSS (UniProt P48449)	0.147 (inactive)
MARK3 (UniProt P27448)	0.014 (inactive)
KIFBP (UniProt Q96EK5)	-0.02 (inactive)
LUZP1 (UniProt Q86V48)	0.08 (inactive)
MARK2 (UniProt E9PC69)	0.031 (inactive)
IRF2BPL (UniProt Q9H1B7)	0.013 (inactive)
MFN1 (UniProt Q8IWA4)	-0.027 (inactive)
LUC7L (UniProt Q9NQ29)	0.009 (inactive)
IMMP1L (UniProt Q96LU5)	0.031 (inactive)
IL27RA (UniProt Q6UWB1)	0.058 (inactive)

compound: CC(C)(O)CC(=O)NCCn1ccc2ncnc(Nc3ccc(Oc4cccc(C(F)(F)F)c4)c(Cl)c3)c21; assay: as above
How it was run: as §1

Target	log2 fold change
MAPK9 (UniProt P45984)	0.005 (inactive)
MGST3 (UniProt O14880)	0.041 (inactive)
INTS7 (UniProt Q9NVH2)	-0.085 (inactive)
LARP1 (UniProt Q6PKG0)	0 (inactive)
KDM5D isoform 3 (UniProt Q9BY66)	-0.155 (inactive)
MAP2K1 (UniProt Q02750)	-0.066 (inactive)
MAP3K20 (UniProt Q9NYL2)	-0.032 (inactive)
LUC7L3 (UniProt O95232)	0.024 (inactive)
LBR (UniProt Q14739)	-0.211 (inactive)
L2HGDH (UniProt Q9H9P8)	-0.092 (inactive)
KDM3B (UniProt Q7LBC6)	-0.089 (inactive)
LUC7L2 (UniProt Q9Y383)	0.031 (inactive)
MFN2 (UniProt O95140)	0.009 (inactive)
IPO9 (UniProt Q96P70)	-0.079 (inactive)
LSR (UniProt Q86X29)	0.058 (inactive)
MAP4 (UniProt P27816)	0.012 (inactive)
LARP7 isoform 3 (UniProt Q4G0J3)	0.021 (inactive)
MFF (UniProt Q9GZY8)	0.002 (inactive)
METTL18 (UniProt O95568)	0.016 (inactive)
ILF3 isoform 7 (UniProt Q12906)	0.086 (inactive)

Target	log2 fold change
LAMP2 (UniProt P13473)	-0.007 (inactive)
LRPPRC (UniProt P42704)	-0.891 (inactive)
MAPKAPK3 (UniProt Q16644)	-0.103 (inactive)
MDC1 (UniProt Q14676)	0.122 (inactive)
MAPKAPK5 (UniProt Q8IW41)	-0.139 (inactive)
KRAS isoform 2 (UniProt P01116)	0.101 (inactive)
LTO1 (UniProt Q8WV07)	0.011 (inactive)
MEAK7 (UniProt Q6P9B6)	-0.018 (inactive)
KPNA6 (UniProt O60684)	-0.047 (inactive)
LSS (UniProt P48449)	0.099 (inactive)
MARK3 (UniProt P27448)	-0.035 (inactive)
KIFBP (UniProt Q96EK5)	-0.045 (inactive)
LUZP1 (UniProt Q86V48)	0.114 (inactive)
MARK2 (UniProt E9PC69)	-0.047 (inactive)
IRF2BPL (UniProt Q9H1B7)	-0.18 (inactive)
MFN1 (UniProt Q8IWA4)	-0.043 (inactive)
LUC7L (UniProt Q9NQ29)	0.08 (inactive)
IMMP1L (UniProt Q96LU5)	0.03 (inactive)
IL27RA (UniProt Q6UWB1)	0.005 (inactive)
